From PubChem BioAssay
aSyn 5UTR act: Activators working through SNCA 5'UTR binding (MLPCN). 300,000 compounds, 7.1% hits. AID 1814. activity score, % (tested at 7.5 µM), hits read low. alpha-synuclein 5'UTR reporter, activators screen; in the data active means activity score below about -60%
The depositor's hits bear a star. A selection follows.

SMILES	aSyn 5UTR act
O=C(N/N=C/C(Cl)=C/c1ccccc1)c1ccco1	-158*
O=C(Nc1ccc2c(c1)OCCO2)c1ccc(Cl)c(Cl)c1	-131*
CCCCC(=NCCc1c(C)[nH]c2ccc(OC)cc12)C1=C(O)CC(c2ccccc2)CC1=O (configuration not stated)	119
Cc1ccc(CSc2nnc(SCC(=O)N/N=C/C=C/c3ccccc3[N+](=O)[O-])s2)cc1	89
Cc1ccccc1-c1nnc(CN2CCC(C)CC2)o1	-77*
COc1cccc(/C(C)=N/N=C(\C)c2cccc(OC)c2)c1	-275*
COc1ccc(/C=N/NC(=O)c2ccoc2C)cc1CN1CCN(c2ccc(F)cc2)CC1	-79*
COc1ccc(C(=O)Nc2cccc(C(=O)N/N=C/c3ccc(OC)cc3OC)c2)cc1	83
CC(C)(C)NC(=O)Nc1ccc(Br)cc1	-138*
Cc1ccc(CSc2ccc(-c3ccco3)nn2)cc1	-142*
CCOc1ccc(NC(=S)NCCCn2ccnc2)cc1	-77*
[O-]/[N+](=C\c1ccncc1)c1ccc(Br)cc1	-225*
Cn1cccc1-c1nc2ccc([N+](=O)[O-])cc2[nH]1	-175*
O=S(=O)(Nc1nc2ccccc2nc1N1CCc2ccccc2C1)c1ccc(Cl)cc1	86
CC(/C=N/NC(=O)CN1CCN(Cc2ccc(Cl)cc2)CC1)=C\c1ccco1	-87*
Cc1cccc(N/C=C/c2onc(C)c2[N+](=O)[O-])c1	-156*
O=c1c2ccccc2oc2nc(-c3ccco3)n(-c3ccccc3)c(=O)c12	-251*
O=C(CCl)Nc1cccc(S(=O)(=O)NC2=NCCC2)c1	-180*
O=C(Nc1nc2ccccc2[nH]1)c1cccc([N+](=O)[O-])c1	-250*
C=CCN(c1ccccc1OC)S(=O)(=O)c1ccc(Cl)c(C(=O)Nc2ccc(N3CCOCC3)cc2)c1	89
COc1cc(C)ccc1OCc1cc(C(=O)N(Cc2c(C)nn(C)c2C)C2CC2)no1	-81*
O=C(c1ccc(Cl)cc1)c1coc2ccc(O)cc12	-128*
C=CC[C@]12CC=CC(=O)[C@@]1(O)O[C@H](c1ccc(OC)c(OC)c1)[C@H]2C	-94*
Cc1cccn2c(=O)c3cc(C(=O)NCc4ccco4)c(=N)n(C4CCCCC4)c3nc12	-69*
COc1ccc(CN2CCN(c3nc4ccccc4s3)CC2)cc1	-69*
SMILES	aSyn 5UTR act
COC(=O)c1c(NC(=O)/C=C/c2ccco2)sc2c1CCC2	-143*
COc1cc(/C=C/C(=O)c2ccc([N+](=O)[O-])o2)ccc1O	67
O=C(N/N=C/c1ccccc1O)C1CC(=O)N(c2ccc(Cl)cc2)C1 (configuration not stated)	83
O=C(CSc1ccc(-c2nc3ccccc3[nH]2)cn1)Nc1ccc2c(c1)OCCO2	-235*
O=C(CSc1nc2ccccc2[nH]1)N1CCCCC1	-136*
Cc1ccc(C(=O)c2ccc(N3CCOCC3)c(F)c2)cc1	-109*
CC(C)c1ccc(C(=O)Nc2ccc(CN3CCOCC3)cc2)cc1	-68*
COc1ccc2nc(SCC(=O)C(C)(C)C)[nH]c2c1	-134*
Cc1c(C(=O)NCCC2=CCCCC2)cccc1[N+](=O)[O-]	-90*
Cc1cccc(N2CCN(C(=O)CN3C(=O)C4CC=CCC4C3=O)CC2)c1C (configuration not stated)	-113*
Cc1nn(CCOc2ccccc2)c(=O)n1-c1ccc(F)cc1	-65*
CC(C)c1ccc(Nc2ncccc2C(=O)O)cc1	-101*
Cn1nnnc1SCC(=O)Nc1ccc2c(c1)OCO2	-99*
CCOc1ccc(C(=O)O/N=C(\N)c2ccccn2)cc1OCC	-103*
c1ccc(-n2ncc3c(NCCN4CCCCC4)ncnc32)cc1	-133*
COC(=O)c1ccc(Oc2cc(C)nc(-n3nc(C)cc3C)n2)cc1	65
Cc1ccc2c(Cl)c(C(=O)Nc3ccc4c(c3)OCO4)sc2c1	-148*
Cc1ccnc(NC(=O)c2cccc(S(=O)(=O)N3CCCc4ccccc43)c2)c1	-128*
N#C/C(=N\Nc1cccc(F)c1)C(=N)N1CCCCCC1	-95*
C=C1CCC2[C@](C)(CO)[C@H](O)CC[C@@]2(C)[C@@H]1C/C=C1\C(=O)OC[C@H]1O (some centres not stated)	-151*
CCOc1ccc(-c2cc(CCCC(=O)NCc3ccc(C)cc3)no2)cc1	81
COc1ccc(NCc2nnc(SCC(=O)Nc3cc(C(F)(F)F)ccc3Cl)o2)cc1	-63*
Cc1[nH]nc(Nc2ccc(Br)cc2)c1[N+](=O)[O-]	-164*
COc1cccc2oc(-c3ccco3)cc(=O)c12	-94*
COc1ccccc1C(=O)N1CCN(CCNC(=O)C(=O)Nc2ccc(Br)c(C)c2)CC1	-89*
SMILES	aSyn 5UTR act
CCCCNC(=O)c1ccc(Cn2c(=S)[nH]c3c([nH]c4ccc(OC)cc43)c2=O)cc1	105
COc1ccc(-n2ncc3c(NCCCn4ccnc4)ncnc32)cc1	-122*
O=C1/C(=C\Nc2ccc(Cl)cc2)CCN1c1ncccn1	-158*
O=[N+]([O-])c1ccc(/C=N/Nc2nc3ccccc3o2)cc1	-186*
COC(=O)c1ccccc1SC(CC(=O)c1ccccc1)c1ccc(F)cc1 (configuration not stated)	-68*
O=C1NC(=S)N/C1=C/c1cccc2ccccc12	-129*
O=C(CSc1ccccn1)Nc1ccc2c(c1)oc1ccccc12	-122*
O=C(N/N=C/c1sc(N2CCOCC2)nc1-c1ccccc1)c1cccc(S(=O)(=O)N2CCOCC2)c1	87
CC1(C)CC(=O)c2cnc(N3CCc4ccccc43)nc2C1	-118*
C/C(=N\Nc1ccccc1C(=O)O)c1ccncc1	-132*
Cc1nc2nc(-c3cccs3)[nH]c2cc1Br	-149*
O=C(/C=C/c1ccc(O)c(O)c1)OCCc1ccccc1	-131*
CCOc1ccc(/C=N/N(C)c2ccccc2)cc1OC	-250*
Cc1cccc(NC2=C(NC(=O)c3ccccc3)C(=O)c3ccccc3C2=O)c1	-102*
O=C(c1cc2ccccc2oc1=O)N(Cc1ccco1)C1CCS(=O)(=O)C1 (configuration not stated)	-97*
Cn1c(=N)n(CC(=O)c2ccc(Br)s2)c2ccccc21	-118*
O=C(Nc1ccccc1)c1cc2ccc3ccccc3c2s1	-90*
Clc1ccc(-c2cn3c(n2)-c2ccccc2C3)cc1Cl	-67*
CCCCCC(=O)N/N=C(\C)c1ccc(NC(=O)c2ccco2)cc1	-107*
O=C(Cc1ccccc1F)Nc1nc(-c2cccs2)cs1	-78*
CSC1=NNC(c2ccc(C(C)(C)C)cc2)=NN1	-106*
Nc1n[nH]c(N)c1N=Nc1ccc(Cl)cc1	-131*
Cc1cccc(C(=O)Nc2ccc(C(=O)c3ccccc3)cc2)c1	-106*
C=CCn1c(N)c(C(=O)Nc2ccc(C)cc2)sc1=S	-149*
CC1CC/C(=C\c2ccc3c(c2)OCO3)C(=O)/C1=C/c1ccc2c(c1)OCO2 (configuration not stated)	-80*
SMILES	aSyn 5UTR act
COc1ccc(NC(=S)NC(=O)c2ccccc2Cl)cc1	-130*
Cc1ccc(-n2c(C)cc(C(=O)COC(=O)c3c(C)noc3C)c2C)cc1	-199*
Cc1ccc(C(=O)N/C(=C\c2ccc(-c3ccccc3[N+](=O)[O-])o2)C(=O)NCCCN2CCOCC2)cc1	71
S=c1[nH]nc(-c2ccn[nH]2)n1-c1ccccc1Cl	-86*
CC(=O)N(c1nnc(-c2cccc(C)c2)s1)C1CCCC1	-160*
O=C(N/N=C/C(Br)=C/c1ccccc1)c1ccccc1F	-201*
CCOC(=O)c1[nH]c2ccc(OC)cc2c1NC(=O)c1ccccc1C(=O)O	-65*
O=C(CNS(=O)(=O)c1ccc2ccccc2c1)OCc1csc(-c2ccccc2)n1	-62*
Clc1ccc(-c2csc(N3CCCCCC3)n2)cc1	-85*
O=C(Nc1ccc2c(c1)OCO2)c1ccc(Cl)s1	-194*
COc1ccc(-c2nc(-c3ccncc3)no2)cc1OC	-121*
O=C(N/N=C\c1cc2c(cc1Cl)OCO2)c1cccs1	-67*
Nc1[nH]n(-c2ccccc2)c(=O)c1N=Nc1ccccc1[N+](=O)[O-]	-133*
